# Reference: PubChem BioAssay
# The source made the active and inactive calls. Unless noted, how the calls were made is not given here.
# Experiments:
# [1] = HepG2 liver cancer cell viability effects, profiling panel, resazurin fluorescence, 24 h, PK04 Diversity Set (AID 1172); details: higher = more signal
# [2] = basal S. cerevisiae growth modulation, no modifier, primary screen, OD600, strain BY4716, 24 h, basal condition (AID 1173); details: OD600, 24 h, higher = more signal, called active from +8 up or from −8 down
# [3] = MM1S myeloma cell viability, profiling panel, resazurin fluorescence, basal, 24 h, PK04 Diversity Set (AID 1174); details: higher = more signal, called active from +8 up or from −8 down;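 further: MM1S multiple myeloma cell line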
# [4] = molecular target: Dihydroorotate dehydrogenase (quinone), mitochondrial (Plasmodium falciparum (isolate 3D7)) (UniProt Q08210); assay: PfDHODH enzyme inhibitors, primary screen, biochemical, C-terminal His tag, absorbance 600 nm (AID 1175); details: DCIP absorbance 600 nm, higher = more signal, called active from +8 up or from −8 down;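 further: recombinant parasite enzyme with a five histidine tag at its C terminus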
# Chain of Dihydroorotate dehydrogenase (quinone), mitochondrial (Plasmodium falciparum (isolate 3D7)) (Q08210 whole entry, looked up): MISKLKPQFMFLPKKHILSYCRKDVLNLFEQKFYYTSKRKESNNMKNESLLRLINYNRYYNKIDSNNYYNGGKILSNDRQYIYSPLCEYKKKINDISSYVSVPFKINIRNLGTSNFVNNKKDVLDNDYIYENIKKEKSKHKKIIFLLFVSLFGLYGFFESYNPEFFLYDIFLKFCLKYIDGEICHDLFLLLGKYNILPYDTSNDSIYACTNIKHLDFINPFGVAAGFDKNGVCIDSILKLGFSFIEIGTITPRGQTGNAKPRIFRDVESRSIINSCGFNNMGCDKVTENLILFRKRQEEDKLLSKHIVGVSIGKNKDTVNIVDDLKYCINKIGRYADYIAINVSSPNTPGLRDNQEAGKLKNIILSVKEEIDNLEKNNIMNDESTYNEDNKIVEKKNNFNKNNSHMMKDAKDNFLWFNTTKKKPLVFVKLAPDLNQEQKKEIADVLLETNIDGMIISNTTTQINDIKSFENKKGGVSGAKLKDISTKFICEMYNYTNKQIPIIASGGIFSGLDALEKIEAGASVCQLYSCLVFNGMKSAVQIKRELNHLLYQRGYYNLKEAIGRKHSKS
# [5] = P. aeruginosa biofilm formation inhibitors, primary screen, strain PAO1, LB-PBS medium, absorbance 600 nm (AID 1176); details: P. aeruginosa PAO1 growth/biofilm, A600, 12 h; higher = more signal
# [6] = S. cerevisiae RM11-1a growth modifiers, primary screen, strain RM11-1a, OD600, basal, 24 h (AID 1177); details: OD600, 24 h, higher = more signal, called active from +8 up or from −8 down;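 further: cultures grown under basal conditions with no added stressor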
# [7] = E. coli acrAB mutant growth effects, primary screen, E. coli filamentation inducers, strain DRC39, OD650, 24 h (AID 1178); details: higher = more signal, called active from +8 up or from −8 down;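 further: growth measured as culture turbidity by optical density at 650 nm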
# [8] = E. coli acrAB mutant growth effects, primary screen, E. coli filamentation inducers, strain DRC39, OD650, 48 h (AID 1179);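 further: screen aims at cell division blockers that make cells filament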; details: E. coli DRC39 delta-acrAB growth, higher = more signal, called active from +8 up or from −8 down
# [9] = RPMI8226 myeloma cell viability, profiling panel, resazurin fluorescence, basal, 24 h, PK04 Diversity Set (AID 1180); details: higher = more signal;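 further: RPMI8826 multiple myeloma cell line at 5000 cells per well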
# [10] = molecular target: E3 ubiquitin-protein ligase XIAP (Homo sapiens) (UniProt P98170); assay: XIAP binders, primary screen, biophysical, small-molecule microarray, fluorescence 635 nm (AID 1181); details: small-molecule microarray binding, higher = more signal;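 further: score merges 667 nm emission and signal to noise over triplicate slides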
# Chain of E3 ubiquitin-protein ligase XIAP (Homo sapiens) (P98170 whole entry, looked up): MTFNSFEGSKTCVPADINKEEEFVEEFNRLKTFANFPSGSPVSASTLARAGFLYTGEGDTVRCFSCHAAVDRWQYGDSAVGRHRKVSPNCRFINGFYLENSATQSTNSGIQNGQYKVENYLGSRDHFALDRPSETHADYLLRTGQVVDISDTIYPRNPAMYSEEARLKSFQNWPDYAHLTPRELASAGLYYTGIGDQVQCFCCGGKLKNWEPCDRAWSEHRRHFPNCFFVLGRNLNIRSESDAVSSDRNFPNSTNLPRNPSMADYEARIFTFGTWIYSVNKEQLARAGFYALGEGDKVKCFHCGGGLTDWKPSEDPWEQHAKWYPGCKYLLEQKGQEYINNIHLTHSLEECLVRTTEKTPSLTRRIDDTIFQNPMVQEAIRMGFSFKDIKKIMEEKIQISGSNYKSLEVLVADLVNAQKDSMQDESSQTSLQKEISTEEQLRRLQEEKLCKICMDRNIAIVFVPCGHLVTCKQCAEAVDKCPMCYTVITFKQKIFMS
# [11] = test system: XIP peptide (Xip251-270) binding; assay: small-molecule binders of XIP peptide, primary screen, biochemical, small-molecule microarray, fluorescence 635/667 nm, 0.1 µg/mL protein (AID 1182); details: fluorescent protein binding, 635 nm, higher = more signal, called active from +8 up or from −8 down
# XIP peptide (Xip251-270) = assay: small-molecule binders of XIP peptide, primary screen, biochemical, small-molecule microarray, fluorescence 635/667 nm, 0.5 µg/mL protein (AID 1183); details: small-molecule microarray binding, fluorescence 635 nm; higher = more signal
# [12] = Plasmodium falciparum growth inhibition, primary screen, strain 3D7, DAPI fluorescence, 100 nL (AID 1184);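 further: parasites grown inside human red blood cells in medium with human serum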; details: P. falciparum 3D7 growth, 3 d, higher = more signal
# [13] = molecular target: Homeobox protein Hox-A13 (Mus musculus) (UniProt Q62424); assay: inhibitors of HoxA13-DNA binding, primary screen, biochemical, fluorescence polarization, labeled oligonucleotide (AID 1185); details: 15 min, higher = more signal, called active from +8 up or from −8 down
# Chain of Homeobox protein Hox-A13 (Mus musculus) (Q62424 whole entry, looked up): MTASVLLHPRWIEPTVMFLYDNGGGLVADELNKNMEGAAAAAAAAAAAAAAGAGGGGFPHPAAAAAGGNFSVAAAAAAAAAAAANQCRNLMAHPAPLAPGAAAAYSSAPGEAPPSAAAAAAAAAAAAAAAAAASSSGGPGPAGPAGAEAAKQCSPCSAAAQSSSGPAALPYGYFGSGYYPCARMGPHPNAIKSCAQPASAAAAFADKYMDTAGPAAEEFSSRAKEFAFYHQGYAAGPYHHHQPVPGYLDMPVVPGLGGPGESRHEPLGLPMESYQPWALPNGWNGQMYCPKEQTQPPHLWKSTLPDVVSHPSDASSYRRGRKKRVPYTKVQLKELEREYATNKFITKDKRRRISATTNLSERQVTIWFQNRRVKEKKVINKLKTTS
# [14] = inhibitors of hydroxyurea-induced Chk1 phosphorylation, primary screen, imaging, HeLa, phospho-Chk1 antibody, percent positive cells (AID 1186); details: hydroxyurea-induced phospho-Chk1 immunofluorescence imaging, higher = more signal
# [15] = inhibitors of hydroxyurea-induced Chk1 phosphorylation, primary screen, imaging, HeLa, phospho-Chk1 nuclear intensity (AID 1187); details: hydroxyurea-induced phospho-Chk1 immunofluorescence imaging, higher = more signal
Structure (SMILES),z-score [1],z-score [2],z-score [3],composite z-score [4],z-score [5],z-score [6],z-score [7],z-score [8],z-score [9],composite z-score [10],composite z-score [11],composite z-score (XIP peptide (Xip251-270)),z-score [12],z-score [13],z-score [14],z-score [15]
COc1ccc([Si](C)(C)[C@@H]2[C@@H](CC(=O)N3Cc4ccccc4C[C@H]3CO)O[C@]3(C(=O)N(Cc4cccc(N5CCOC5=O)c4)c4ccccc43)[C@H]2C)cc1,-1.02,-0.238 (inactive),-2.17 (inactive),0.314 (inactive),0.79 (inactive),1.64 (inactive),-0.742 (inactive),-0.655 (inactive),-2.05,-0.13,0.0848 (inactive),0.672,-2.83,-2.49 (inactive),-0.34 (inactive),-0.695 (inactive)
C=CCN1Cc2ccccc2[C@H]2OC(c3ccc(OCCCO)cc3)=N[C@@]2(CCS(=O)(=O)c2ccccc2)C1=O,-0.439,1.11 (inactive),-0.321 (inactive),0.2 (inactive),1.2 (inactive),0.86 (inactive),-0.135 (inactive),-0.342 (inactive),-0.0829,-0.0599,1.61 (inactive),0.767,-2.18,-3.88 (inactive),-0.163 (inactive),-0.237 (inactive)
COc1ccc(C(O)C2C=CC3C(=O)N(C)C(=O)C3N2N(c2ccccc2)c2ccccc2)cc1 (centres undefined),-0.326,0.405 (inactive),-1.61 (inactive),-0.472 (inactive),0.971 (inactive),0.279 (inactive),-0.41 (inactive),0.0882 (inactive),-1.29,-0.0772,0.195 (inactive),0.512,-0.459,-6.57 (inactive),0.45 (inactive),-0.508 (inactive)
C=CCN1C(=O)[C@@]2(O[C@@H](CCn3cc([C@H](O)c4ccccc4)nn3)[C@H]([Si](C)(C)c3ccc(OC)cc3)[C@H]2C)c2cc(N3C(=O)c4cccc5cccc3c45)ccc21,-1.36,0.318 (inactive),-2.17 (inactive),-0.0217 (inactive),0.72 (inactive),1.72 (inactive),0.0833 (inactive),-0.0869 (inactive),-2.42,0.212,0.185 (inactive),0.21,-0.816,-3.29 (inactive),-0.0586 (inactive),0.311 (inactive)
C=C(COC)/C(=C/C[C@H](OC(C)=O)c1ccccc1OCCO)c1cc(C(=O)OC)ccc1OC,-0.216,-1.14 (inactive),0.181 (inactive),-1.68 (inactive),-0.718 (inactive),0.0505 (inactive),-0.474 (inactive),-0.653 (inactive),-0.776,-0.239,0.117 (inactive),0.788,-2.75,-4.27 (inactive),-1.15 (inactive),-1.14 (inactive)
COc1ccc([Si](C)(C)[C@@H]2[C@@H](CC(=O)N3CCC[C@H]3CO)O[C@]3(C(=O)N(Cc4ccc(N5CCOC5=O)cc4)c4ccccc43)[C@H]2C)cc1,-1.39,-0.793 (inactive),-2.01 (inactive),-2.19 (inactive),1.06 (inactive),-0.975 (inactive),0.0669 (inactive),0.459 (inactive),-2.98,0.0819,0.56 (inactive),0.727,0.309,-3.21 (inactive),-1.03 (inactive),-0.48 (inactive)
CC(C)C(CO)N1C(=O)[C@@H]2C3C(=O)OCCC/C=C\[C@H]3OC23C=CCN(Cc2ccccc2)C(=O)[C@@H]13 (some centres undefined),0.49,-0.612 (inactive),0.607 (inactive),-0.479 (inactive),-1.03 (inactive),-0.0566 (inactive),1.15 (inactive),0.755 (inactive),1.14,-0.166,1.22 (inactive),-0.209,0.359,-5.12 (inactive),-0.932 (inactive),-0.842 (inactive)
COc1cc(C(O)C2C=CC3C(=O)N(c4ccccc4)C(=O)C3N2Nc2ccccc2F)cc(OC)c1OC (centres undefined),-0.514,0.886 (inactive),-0.565 (inactive),0.0998 (inactive),0.437 (inactive),0.881 (inactive),-0.631 (inactive),-0.765 (inactive),-0.17,0.081,0.283 (inactive),0.737,-0.267,-4.84 (inactive),0.409 (inactive),-0.477 (inactive)
O=C1NC(=O)C2C1C=CC(C(O)c1ccc(B(O)O)cc1)N2Nc1ccc(Cl)cc1Cl (centres undefined),-1.97,-7.76 (inactive),-1.19 (inactive),-0.0575 (inactive),1.29 (inactive),1.48 (inactive),0.0436 (inactive),-1.52 (inactive),-1.78,0.0049,0.185 (inactive),-0.0187,-0.195,-4.45 (inactive),0.549 (inactive),0.367 (inactive)
NCCCCCCNC(=O)[C@@H]1C[C@@H]2C(=O)N3CCC[C@H]3C(=O)N2[C@@H]1c1cccc(OCCO)c1,0.158,-1.44 (inactive),0.711 (inactive),0.101 (inactive),-1.23 (inactive),-0.853 (inactive),0.699 (inactive),0.768 (inactive),-0.0931,-0.0172,2.08 (inactive),0.2,-0.772,-4.9 (inactive),-0.705 (inactive),-0.405 (inactive)
CC(C)=CCCC(C)=CC(O)C1C=CC2C(=O)NC(=O)C2N1Nc1ccccn1 (centres undefined),-1.33,0.386 (inactive),-0.58 (inactive),0.242 (inactive),1.55 (inactive),-0.881 (inactive),-0.222 (inactive),0.528 (inactive),-0.754,0.0602,0.113 (inactive),0.628,0.563,-4.67 (inactive),0.282 (inactive),-0.0205 (inactive)
COc1ccc(C(=O)Nc2ccc3c(c2)[C@@]2(O[C@H](CCO)[C@@H]([Si](C)(C)c4ccc(OC)cc4)[C@@H]2C)C(=O)N3Cc2ccccc2)cc1,-2.52,-1.96 (inactive),-8.32 (active),-0.687 (inactive),0.249 (inactive),2.7 (inactive),-0.59 (inactive),-0.927 (inactive),-5.58,-0.131,0.396 (inactive),0.466,-2.89,-1.54 (inactive),0.0691 (inactive),0.518 (inactive)
C=CCC(OC(C)=O)[C@@H]1[C@@H](N(Cc2cccc3ccccc23)C(=O)Cc2ccc(OC)cc2)c2cc(OCCCO)ccc2N1C(=O)Cc1ccc2ccccc2c1 (some centres undefined),0.687,0.428 (inactive),0.504 (inactive),-0.717 (inactive),-0.853 (inactive),-0.372 (inactive),0.685 (inactive),0.248 (inactive),0.4,0.141,-0.559 (inactive),0.296,-1.91,-2.41 (inactive),0.42 (inactive),0.512 (inactive)
C=C(COC)C(=O)CC[C@@H](OC(C)=O)c1ccccc1OCCO,0.463,-0.947 (inactive),-0.851 (inactive),-1.34 (inactive),0.166 (inactive),-1.56 (inactive),0.661 (inactive),-0.061 (inactive),-1.09,-0.102,0.0063 (inactive),0.522,-2.06,-5.01 (inactive),0.374 (inactive),0.77 (inactive)
C=CCOC(=O)[C@H]1[C@@H]2C(=O)O[C@@H](c3ccccc3)[C@@H](c3ccccc3)N2[C@@H](c2ccc(OCCOC(=O)[C@@H]3C[C@@H]4C(=O)N[C@@H](CCCCNC(C)=O)C(=O)N4[C@@H]3c3cccc(OCCO)c3)cc2)[C@]12C(=O)Nc1ccccc12,-0.16,1.19 (inactive),0.222 (inactive),0.277 (inactive),2.87 (inactive),1.52 (inactive),0.253 (inactive),0.0636 (inactive),0.147,0.0623,0.785 (inactive),0.824,-1.55,-0.0913 (inactive),0.321 (inactive),0.0173 (inactive)
COC(=O)[C@H](Cc1ccc(O)cc1)N[C@@H](/C=C/C1CC1)[C@H](O)Cc1ccccc1,-0.752,-3.58 (inactive),-0.163 (inactive),-0.23 (inactive),-0.459 (inactive),0.0871 (inactive),-0.396 (inactive),-0.571 (inactive),0.177,0.85,-0.364 (inactive),-0.0324,1.55,-5.14 (inactive),0.412 (inactive),0.0577 (inactive)
COc1ccc(C(=O)Nc2cccc(CN3C(=O)[C@]4(O[C@H](CC(=O)N5Cc6ccccc6C[C@H]5CO)[C@@H]([Si](C)(C)c5ccc(OC)cc5)[C@@H]4C)c4ccccc43)c2)cc1,0.256,1.49 (inactive),-1.38 (inactive),-3.9 (inactive),0.425 (inactive),2.82 (inactive),0.0049 (inactive),0.0565 (inactive),-0.891,0.187,-0.335 (inactive),0.697,-2.94,-2.35 (inactive),1.01 (inactive),0.835 (inactive)
CCCC=C(CCC)[C@@H](NC(=O)c1ccc(C(F)(F)F)cc1)c1ccc(C(F)(F)F)cc1,0.706,2.01 (inactive),0.126 (inactive),0.256 (inactive),0.219 (inactive),2.66 (inactive),-0.101 (inactive),0.0205 (inactive),-1.9,1.11,0.237 (inactive),0.541,-0.702,-3.88 (inactive),-0.136 (inactive),-0.377 (inactive)
COc1ccc(C(O)C2C=CC3C(=O)N(c4ccccc4)C(=O)C3N2Nc2ccc([N+](=O)[O-])cc2)c2ccccc12 (centres undefined),0.248,0.0244 (inactive),-0.121 (inactive),0.767 (inactive),2.53 (inactive),0.0842 (inactive),-0.901 (inactive),-0.219 (inactive),-0.322,0.312,0.314 (inactive),0.685,-1.32,-0.935 (inactive),0.219 (inactive),-0.404 (inactive)
